According to ChEMBL document CHEMBL4513216, “Probing the Open Global Health Chemical Diversity Library for Multistage-Active Starting Points for Next-Generation Antimalarials” (ACS Infect Dis, 2020):
Among all 65,000 compounds or so, about 2,100 (3.2%) showed an effect of 50% or more. The median lay at about -52%. The sample holds strong results, similar compounds and a random draw of the others, so the mix is not that of the screen.

What follows are compounds tested on Plasmodium falciparum (assay: Screen against P. falciparum Asexual Blood Stage (ABS), at 5uM). Details: tested at 5 uM.
Type: functional, Dd2
O=C1Nc2ccccc2CC12CCCN2Cc1cccnc1 (configuration not stated) showed an INHIBITION of -69.2%. Compound CCN(C)c1ncc2c(c1C(=O)O)CCN(C1CCOC1)C2 (configuration not stated) has an INHIBITION of -4.54%. For c1ccn2c(C3CCCN(c4ncnc5c4CCNC5)C3)nnc2c1 (configuration not stated), the INHIBITION was 76.2%. Cc1ccc(CC(=O)N2CCN(C(C)c3ccccc3F)CC2)cn1 (configuration not stated) gave an INHIBITION of -146%. Cc1cccc(CN2CCO[C@H]3[C@H](Oc4ccccn4)CC[C@@H]32)n1 showed an INHIBITION of -7.66%. For CC(C)c1ncc2c(n1)CN(CCCc1nc3ccccc3o1)CC2, the INHIBITION was 70.3%. With c1ccn2cc(CN3CCCC(c4ccn[nH]4)C3)nc2c1 (configuration not stated) the INHIBITION was 89.1%. OC[C@@H]1[C@@H](c2ccccc2)CN2CCN(c3ccccn3)C[C@H]12 gave an INHIBITION of -63.3%. Work on Cc1ccc(CC(=O)N2CCCN(Cc3nccn3C)CC2)cn1 yielded an INHIBITION of -72.4%. Work on Cc1cccc(CN2CCC3(CCCN(CC(=O)N(C)C)C3)C2)n1 (configuration not stated) yielded an INHIBITION of -47.6%. Compound COCCO[C@@H]1C[C@H]2CN(C(=O)c3ccc(C)nc3)CCN2C1 has an INHIBITION of -15.2%. Work on CC(=O)C1(c2ccccc2)CCN(C(=O)c2ccn3nnnc3c2)CC1 yielded an INHIBITION of -138%. In the case of CN1C[C@H]2N(c3ncccn3)CCC[C@@]2(C(=O)NCC2CC2)C1, the INHIBITION is reported as -48.6%. With Fc1cnc(N2CC3(CCN(CC4CC4)C3)C2)nc1 the INHIBITION was -62.7%. In the case of Cn1ccnc1CN1CC[C@H]2CO[C@H](CNc3ncccn3)[C@H]2C1, the INHIBITION is reported as -52.6%. Compound CC(=O)Nc1ccc(-c2ccccc2CCN)cc1 has an INHIBITION of -115%. Cc1nc(CN2CC[C@H]3C[C@H](c4ccncn4)O[C@@H]3C2)cs1 showed an INHIBITION of -62.5%. Work on CSCC(=O)NS(=O)(=O)c1ccc(C#N)c(C(F)(F)F)c1 yielded an INHIBITION of -52.2%. With c1ccc(CN2CC[C@H]3CO[C@H](CNc4ncccn4)[C@H]3C2)nc1 the INHIBITION was -30.4%. With CC(Cn1cncn1)NCc1csc2c1CCCC2 (configuration not stated) the INHIBITION was -42.7%. With COc1ccc(OC)c(C2SCC(=O)Nc3n[nH]cc32)c1 (configuration not stated) the INHIBITION was -130%. Work on O=c1c2ccccc2cnn1Cc1cncn1C1CC1 yielded an INHIBITION of -100%. Cc1ccccc1SC1CCN(C(=O)C2[C@H]3CNC[C@@H]23)CC1 (some centres not stated) showed an INHIBITION of 73.3%. For CCOc1ccc2nc(CN3CCC(CN)C3)ccc2c1 (configuration not stated), the INHIBITION was 85.5%. With O=C(C[C@@H]1COC[C@H]2CN(CC3CC3)C[C@@H]12)NCc1cccnc1 the INHIBITION was -75.7%. For Cc1csc(CN2C[C@@H]3CN(C)CCO[C@@H]3C2)n1, the INHIBITION was -19.5%. Compound CN(CC1Cc2ccccc2CN1C)C(=O)Cc1cccs1 (configuration not stated) has an INHIBITION of -12.1%. Compound Cc1noc(C)c1CN1CCCC2(C1)CN(c1nccs1)CCO2 (configuration not stated) has an INHIBITION of 18.6%. CNc1ncccc1C(=O)N1CCC2(CCN(C)C2)CC1 showed an INHIBITION of -89.3%. Work on CCCc1nc2c(c(C)c(C)n2CCN(C)C)c(N)c1CC yielded an INHIBITION of 89.9%. For c1ccc(OCC2C[C@@H]3[C@@H](C2)OCCN3Cc2ccoc2)nc1 (some centres not stated), the INHIBITION was 12%. For c1ccc(CN2C[C@H]3CCC[C@@]3(COCC3CCOCC3)C2)nc1, the INHIBITION was -45.1%. O=C(Cc1c[nH]c2ccccc12)N1CCC(Nc2ccccc2)CC1 showed an INHIBITION of -7.04%. With COc1ccc(-c2n[nH]cc2C2SCC(=O)Nc3[nH]ncc32)cc1 (configuration not stated) the INHIBITION was -21.3%. O=C(c1ncccn1)N1C[C@@H]2CN(CC3CC3)CCO[C@@H]2C1 was tested, and the INHIBITION was -14.4%. CN(C)c1cc(C2CCCNC2)ccn1 (configuration not stated) gave an INHIBITION of -11.8%. O=C1N(Cc2cccnc2)CCC12CCCNC2 (configuration not stated) was tested, and the INHIBITION was -85.5%. With Cn1cccc1CNCC1CCCn2cc(C(C)(C)C)nc21 (configuration not stated) the INHIBITION was 75.7%. With CC(C)CN1CCCC1c1cc[nH]n1 (configuration not stated) the INHIBITION was 91%. For CC(Cc1c(F)cccc1F)NC(=O)CN(CC(N)=O)C(C)C (configuration not stated), the INHIBITION was -23.8%. CN1CCN([C@H]2COC[C@@H]3CN(Cc4cccnc4)C[C@@H]32)CC1 gave an INHIBITION of -11.2%. Work on COc1ccnc(CN2CCCC(CCc3ccc(F)cc3)C2)c1OC (configuration not stated) yielded an INHIBITION of 88.9%. Work on CN(Cc1ccon1)c1nc(-c2ccccn2)nc2c1CCNCC2 yielded an INHIBITION of 76.3%. With Cn1nc(-c2cccs2)cc1[C@H]1CN2CC[C@H]1C[C@@H]2CN the INHIBITION was -26%. For Cc1cc(Cl)ccc1S(=O)(=O)NCC(C)N1CCN(C)CC1 (configuration not stated), the INHIBITION was 74.3%. Compound COc1ccc(CN2CC[C@@H](O)[C@@H]2Cc2ccccc2)cc1 has an INHIBITION of 80.7%. Compound CO[C@@H]1CC[C@H]2[C@H]1OCCN2CC1CCOCC1 has an INHIBITION of -21.2%. CC(=O)N(c1ccc(F)cc1)c1nc(CN2CCCC2C(C)C)cs1 (configuration not stated) was tested, and the INHIBITION was 90.3%. For CC[C@H]1CN2CC[C@H]1C[C@@H]2CNCc1ccc(OC(F)(F)F)cc1, the INHIBITION was 85.7%. With Clc1ccc(C2(CNC3=NCCN3)CCCCC2)cc1 the INHIBITION was 90.2%. Work on c1ccc(O[C@@H]2CC[C@H]3[C@H]2OCCN3Cc2ccsc2)nc1 yielded an INHIBITION of -77.6%. For COc1ccc(-c2ccoc2)cc1CNC1CCCC1, the INHIBITION was 70.2%. Compound Cc1nc(=O)c(CC(=O)N2C[C@H]3CC[C@@H](C2)N(CC2CCC2)C3)c(C)[nH]1 has an INHIBITION of -89.5%. For CC(C)NC(=O)[C@H]1C[C@@H]2[C@@H](C1)OCCN2Cc1ccccn1, the INHIBITION was -84.2%. With O=C(c1ccncc1)N1CCN2C[C@H](Oc3cccnc3)C[C@H]2C1 the INHIBITION was -77%. Compound c1[nH]c(CC2CCCC2)nc1CN1CCCC2(CCOC2)C1 (configuration not stated) has an INHIBITION of 82.2%. Compound Cc1cc(CNC2(c3ccccc3)CCCCC2)no1 has an INHIBITION of 44.9%. In the case of Cc1cc(CN2C[C@@H]3COC[C@]3(CNC(=O)N(C)C)C2)no1, the INHIBITION is reported as -94.8%. For Cc1ccc(CN2CCO[C@H]3[C@H](OCc4cccnc4)CC[C@@H]32)o1, the INHIBITION was -70.3%. Compound Cc1cccc(CN2CCC3(CCN(c4ncccn4)CC3)C2=O)c1 has an INHIBITION of 76%. CC(C)(C)CNCC1(O)CCCN(Cc2ccccc2F)C1=O (configuration not stated) showed an INHIBITION of 84.5%. In the case of CN(Cc1ccccn1)C1CCC[C@@H]2CN(CC3CC3)C[C@H]12 (some centres not stated), the INHIBITION is reported as 69.5%. Compound c1cnc(NC[C@H]2OC[C@@H]3CCN(Cc4ccsc4)C[C@@H]32)nc1 has an INHIBITION of -30.5%. CC(C)(O)c1cn(C[C@H]2C[C@@H]3CCN2C[C@@H]3C(=O)N2CCOCC2)nn1 was tested, and the INHIBITION was -62.4%. For CC(C)[C@@H]1CN(C(=O)C2(c3ccccc3)CCN(C)CC2)C[C@H]1N(C)C, the INHIBITION was 83.7%. Oc1ccc(Cl)cc1CNCc1cccc(C(F)(F)F)c1 was tested, and the INHIBITION was 89%. Work on Clc1ccc(C2(CNC3=NCCN3)CCCC2)cc1 yielded an INHIBITION of 83.7%. CO[C@H]1CCN(C2CCOCC2)C[C@@H]1Cc1ccccc1 gave an INHIBITION of 78.7%. With CCN1CCC2(COCc3cnc(NCC4CC4)nc32)C1 (configuration not stated) the INHIBITION was 1.43%. CN(C)Cc1cncc2c1CCN(C1CCOCC1)C2 showed an INHIBITION of -179%. In the case of O=S1(=O)NCC2(CCN(Cc3ccc(Cl)s3)C2)Oc2ncccc21 (configuration not stated), the INHIBITION is reported as -56.7%. Cc1cc(CN2C[C@@H]3CC[C@H]2CN(Cc2[nH]cnc2C)C3)on1 gave an INHIBITION of -63.7%. In the case of CCN1C[C@H]2N(c3ncccn3)CCC[C@@]2(C(=O)NCC2CC2)C1, the INHIBITION is reported as -24.6%. COCCCN1CCCN(C(C)C(=O)Nc2cccc(I)c2)CC1 (configuration not stated) was tested, and the INHIBITION was 90%. Cc1ccc(N2CC[C@@H]3CN(Cc4cccc(C)n4)C[C@@H]3C2)nn1 was tested, and the INHIBITION was -27.5%. Cc1nc(Nc2ccc(Cl)cn2)sc1C(=O)NCCCN1CCCCC1 showed an INHIBITION of 81.4%. With CCCNC1(c2ccc(Cl)cc2)CCOCC1 the INHIBITION was 67.7%. Cc1cccc2c1ccn2CC(=O)NC[C@@H]1CCCN2CCCC[C@H]12 showed an INHIBITION of 70.9%. In the case of CCN(CCc1ccccc1)Cn1nc(C)c2c(C)onc2c1=O, the INHIBITION is reported as -13.3%. With Cc1cccc(CN2CCOCC3(CCN(C4CCOCC4)C3)C2)c1 (configuration not stated) the INHIBITION was 78.6%. Compound COC(=O)c1ccc(C2SCC(=O)Nc3ccsc32)cc1 (configuration not stated) has an INHIBITION of -80.9%. COCCN1CCN(Cc2ccoc2)Cc2cccnc21 showed an INHIBITION of 21%. Cc1ccc2c(c1)C1(CCNCC1)CC2NC1CC1 (configuration not stated) showed an INHIBITION of 74.6%. Compound CC(C)N1CCO[C@H]2CN(C(=O)c3ccncc3F)C[C@H]21 has an INHIBITION of -88.4%. For Cc1noc([C@@H]2C[C@H]3CN(Cc4cc(C)on4)C[C@H]3O2)n1, the INHIBITION was -92.2%. Compound CC(O)CN1CCC(CNCc2cccc(Br)c2)CC1 (configuration not stated) has an INHIBITION of 87.8%. Work on Cc1ccc(C(=O)N[C@H]2CN(CCO)C[C@@H]2C2CC2)cc1Cl yielded an INHIBITION of 52.2%. Cc1ncc2c(c1CNC(=O)C1(C)CC1)CCNC2 gave an INHIBITION of -29.6%. For CN1C[C@H](NC(=O)c2cscn2)[C@@H]2OCCC[C@@H]21, the INHIBITION was -18.5%. For CS(=O)(=O)NCc1cncc2c1CCN(CC1CCOC1)C2 (configuration not stated), the INHIBITION was -80.3%. Compound CO[C@@H]1CCN(C2CCOCC2)C[C@@H]1Cc1ccccc1 has an INHIBITION of 80.8%. CC(C)(C)CC(=O)N1C[C@@H]2C[C@@H]1CN2 showed an INHIBITION of 30%. c1cc(CN2CCCC23CCCN(Cc2ccoc2)C3)ccn1 (configuration not stated) was tested, and the INHIBITION was -105%. O=C1N(Cc2ccccn2)C[C@H]2CN(C3CCC3)CCN12 was tested, and the INHIBITION was -13.7%. Work on Cc1nc(-c2cc(Cl)cc3c2OC(CN)C3)c[nH]1 (configuration not stated) yielded an INHIBITION of 94.4%. Work on CN(C)CCCn1ccnc1C1CCCN(c2ncc(Cl)cc2F)C1 (configuration not stated) yielded an INHIBITION of 84.4%. Cc1cccc(CN2CCCCC23CCNC3)n1 (configuration not stated) was tested, and the INHIBITION was 25.4%.
